In all, about 1,100 compounds went through this assay and fewer than 10 were called active. Inconclusive results (about 6%) are left out. Calls come from the whole dose curve; as a rule, active = well fitted cell-killing curve with a large enough effect; inconclusive = small, poorly fitted or top-dose-only effect; inactive = flat fitted curve, though single readings scatter. Not all results are given here. Where a call stands in place of a potency, no number is given.
test: qHTS of Nrf2 Activators: Hit Validation in Cytotox Assay; conditions: Cell viability counter-screen for Nrf2 activator hits; series mostly up to 46.1 µM;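 note: compound exposure lasted 24 hours before the ATP readout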
Excerpt: Many diseases have some form of oxidative stress injury and ties to inflammation, causing a host of problems for the patient. The antioxidant response element (ARE) plays an important role in alleviating the harmful effects of oxidative stress. The antioxidant response element (ARE) is a transcriptional regulatory element involved in the activation of genes coding for a number of antioxidant proteins and detoxifying enzymes. These enzymes work in concert to protect tissues from oxidative insults and chemical toxicities in human hepatocytes and immune cells. The protective effects of ARE activation are primarily triggered through Nrf2 (NF-E2-related factor) binding to and activating AREs. It is known that Nrf2 controls the production of over 250 antioxidant and detoxification proteins (Hu et al., 2006), thereby protecting tissues by increasing cellular antioxidant content and suppressing inflammatory signaling pathways. The transcription factor Nrf2 is a central link between oxidative chemicals, such as phenolic antioxidants and electrophilic compounds, and the activation of ARE. Nrf2 levels are constitutively low as a consequence of its interaction with Keap1, which targets its degradation (Zipper and Mulcahy, 2002). Electrophiles react with key cysteine residues in Keap1, releasing Nrf2 and allowing its translocation to the nucleus. Once within the nucleus, Nrf2 complexes with coactivators such as p300, and binds to the AREs to induce gene transcription of cytoprotective enzymes, resulting in the prevention of toxicity. Activation of Nrf2 protects tissues by increasing cellular antioxidant content and suppressing inflammatory signaling pathways. Identifying novel and potent Nrf2 activators by using the AREc32 cell line to detect ARE activation by small molecules will lead to the identification and development of probes to study protective pathways in multiple tissues. These specific probes are essential to study the ARE pathway, and eventually to determine whether this pathway does activate genes that could protect against a host of diseases, including cardiovascular diseases, obesity, diabetes, Alzheimer's, and Parkinson's disease.
This project's aim is to identify novel and potent Nrf2 activators by using the AREc32 cell line to detect ARE activation by small molecules, which will lead to the identification and development of probes to study the ARE pathway. Cytotoxic compounds are flagged as active, and inactivity is desired in this assay.
NIH Chemical Genomics Center [NCGC]
NIH Molecular Libraries Probe Centers Network [MLPCN]
Assay Submitter (PI): Curtis Klaassen, University of Kansas Medical Center
Cell viability after compound treatment was measured using a luciferase-coupled ATP quantitation assay (CellTiter-Glo, Promega) in AREc32_fluc cells. The change of intracellular ATP content indicates the number of metabolically competent cells after compound treatment. AREc32_fluc cells were harvested from T225 flask and resuspended in phenol red free OPTI-MEM medium with 5% FBS. Then 5 microL of 200,000 cells/ml resuspended cells was dispensed into each well of white, solid bottom, 1536-well tissue culture-treated plates using a Multidrop Combi dispenser. After overnight culture at 37 degrees C with 5% CO2, a total of 23 nL of compounds at 7 selected concentrations from the cherry pick or positive control (40 uM stock of CDDO-IM and 2 mM of tBHQ) in DMSO was transferred to each well of the assay plate using a pintool (Kalypsys, San Diego, CA), and the plates were further incubated at 37 degrees C with 5% CO2 for 24 hours. After that, 4 microL of CellTilter-GloTM luminescent substrate mix (Promega) was added to each well. The plate was incubated at room temperature for 30 minutes. The plates were measured on a ViewLux plate reader (PerkinElmer) with clear filter.
Potency is the fitted concentration of half-maximal effect.

Compound | Potency
Cn1c(N/N=C/c2cccs2)cc(=O)n(C)c1=O | inactive
COc1ccc(/C(N)=N/OC(=O)c2cccc([N+](=O)[O-])c2)cc1 | inactive
Cc1ccccc1OCC(=O)Nc1ccccc1CO | inactive
CS(=O)(=O)Nc1ccc(C(=O)Nc2cccc([N+](=O)[O-])c2)cc1 | inactive
O=C(Nc1ccccn1)c1ccc(Cl)c([N+](=O)[O-])c1 | inactive
O=C(Nc1ccc(F)cc1)c1nsc(Cl)c1Cl | inactive
O=C(/C(C=Nc1ccc(F)cc1)=C(/O)c1ccco1)C(F)(F)F | inactive
CCOC(=O)COn1c(=O)c(-c2ccco2)[n+]([O-])c2ccccc21 | inactive
Cn1cnnc1Sc1ccc(/C=C/C(=O)c2ccc(O)cc2)cc1[N+](=O)[O-] | inactive
N#Cc1cccn1-c1nccc(-c2cccs2)n1 | inactive
Brc1ccccc1/C=N/Nc1ccccn1 | inactive
COc1ccc2[nH]c3c(NCc4ccco4)ncnc3c2c1 | inactive
N#Cc1c(-c2ccco2)cc(-c2ccc(F)cc2)nc1N | inactive
O=c1c2ccccc2oc2cc(Br)ccc12 | inactive
COC(=O)c1ccc2nc(-c3cccc(Br)c3)c(Cc3ccccc3OC)n2c1 | inactive
Fc1cc(F)c2nc(Nc3nc4cc5c(cc4s3)OCO5)sc2c1 | inactive
O=C(N=Nc1c(O)[nH]c2ccc(Br)cc12)c1ccco1 | inactive
Cc1cc(=O)n2nc(-c3ccccc3)sc2c1C#N | inactive
COC(=O)c1c(NC(=O)/C=C/C(=O)O)sc(C)c1-c1ccc(C(C)C)cc1 | inactive
O=C(Nc1cc(-c2nc3cc(Cl)ccc3o2)ccc1Cl)c1ccco1 | inactive
O=C(Nc1ccccn1)Nc1ccccc1Cl | inactive
COc1ccc(O)c(-c2cc(-c3ccccc3Cl)[nH]n2)c1 | inactive
C#CCSc1nc(-c2ccccc2)cc(C(F)(F)F)c1C#N | inactive
O=c1oc2ccccc2cc1-c1nc(-c2cccs2)cs1 | inactive
O=C(NCc1ccco1)c1ccccc1-c1nc(-c2ccc(F)cc2)no1 | inactive
Cc1ccc(S(=O)(=O)/N=C(/NNC(=O)c2cccc(Cl)c2)c2ccccc2)cc1 | inactive

Compound | Potency
CCOC(=O)c1sc(NC(=O)c2ccccc2F)c(C(N)=O)c1C | inactive
Cc1ccc2ccc(C3C(=O)c4ccccc4C3=O)nc2c1 | inactive
CC(=O)c1cccc(NC(=O)c2cc(Cl)sc2Cl)c1 | inactive
O=c1[nH]c(O)c(/C=C2\C=Nc3ccc(Br)cc32)[nH]1 | inactive
Cc1ccc([N+](=O)[O-])c(OCc2ncc(Cl)n2C)c1 | inactive
CCNc1ccc(-c2nc(-c3ccco3)no2)cc1[N+](=O)[O-] | inactive
N#C/C(=C\c1ccc([N+](=O)[O-])o1)c1nc2ccccc2[nH]1 | 20.6 µM (active)
COc1ccccc1C=Cc1ccnc2ccccc12 | inactive
COc1cccc(-c2nc3n(n2)CCc2ccccc2-3)c1 | inactive
CC(/C=N/NC(=O)Cc1cccn1C)=C\c1ccco1 | inactive
COc1ccccc1Nc1nc2ccccc2n2cnnc12 | inactive
O=C(NC(=S)Nc1ccc(Br)cn1)c1cccs1 | inactive
Oc1ccc2ccccc2c1N=Nc1ccccn1 | 5.17 µM (active)
CCOC(=O)c1c(-c2ccco2)csc1NC(=O)CSc1nnc(N)s1 | inactive
O=[N+]([O-])c1ccc(SCc2ccco2)cc1N1CCOCC1 | inactive
O=C(N/N=C\c1ccco1)Nc1cccc(Cl)c1 | inactive
Clc1nc(-c2ccccc2)cc(-c2ccccc2)n1 | inactive
O=C(Nc1ccccc1[N+](=O)[O-])C1COc2ccccc2O1 (stereo not given) | inactive
COc1cc(/C=N/Nc2nc3ccccc3s2)ccc1OC(=O)c1ccccc1F | inactive
CCOC(=O)N1CCc2c(sc3c2C(=O)NC(c2ccccc2)N3)C1 (stereo not given) | inactive
O=C(CSc1ccc(-c2ccco2)nn1)N1CCCC1 | inactive
O=C(N/N=C/c1ccc(-c2cccc([N+](=O)[O-])c2)o1)c1cccs1 | inactive
O=c1cc(-c2ccccc2Cl)oc2c(Br)ccc(O)c12 | inactive
N#C/C(=C1/C(=O)Nc2ccc(Br)cc21)c1ccccn1 | inactive
COc1ccccc1NC(=O)C(=O)Nc1ccccn1 | inactive
Cc1ccc(S(=O)(=O)c2nc(S(C)(=O)=O)sc2N2CCC(C)CC2)cc1 | inactive

Compound | Potency
Cc1nc(-c2ccccn2)sc1C(=O)Nc1ccc(F)cc1 | inactive
Cc1cc(C)c(C#N)c(SCC(=O)c2cccs2)n1 | inactive
O=C(Nc1ccccn1)c1csc2c1CCCC2 | inactive
Fc1ccc2nc(Nc3nc4c(F)cc(F)cc4s3)sc2c1 | inactive
CCn1c(SCC(=O)N/N=C/C=C/c2ccco2)nc2ccccc21 | inactive
O=C(CSc1nc2c(sc3ccccc32)c(=O)n1-c1ccccc1)NCc1ccco1 | inactive
c1ccc2c(c1)nnn2-c1ncnc2sccc12 | inactive
O=C(c1ccccc1)[C@@H]1[C@@H]2C(=O)N(c3ccc(F)cc3)C(=O)[C@@H]2C2CCCN21 (stereo not given in full) | inactive
N/C(=N\OC(=O)c1ccco1)c1cccc(Br)c1 | inactive
CC1CCCCC1NC(=O)COC(=O)c1c2c(nc3ccccc13)/C(=C/c1ccco1)CC2 (stereo not given) | inactive
C(=Cc1cnnc2ccccc12)c1ccccc1 | inactive
O=C(Nc1nc2ccc(F)cc2s1)c1ccc([N+](=O)[O-])o1 | inactive
S=c1[nH]nc(-c2ccncc2)n1/N=C/C=C/c1ccco1 | inactive
O=C(/C=C/c1ccccc1Cl)Nc1nc(-c2cccs2)ns1 | inactive
O=C(NC(=S)Nc1nc(-c2ccccc2)cs1)c1cccs1 | inactive
NC(=O)c1oc2ccccc2c1NC(=O)c1ccco1 | inactive
OCC1OC(n2cnc3c(NCc4ccccc4O)ncnc32)C(O)C1O (stereo not given) | 5.17 µM (active)
COc1ccc([N+](=O)[O-])cc1C1NN=C(c2ccccc2O)S1 (stereo not given) | inactive
Cc1cc(NC(=O)c2ccccc2)nc2c1c(=O)oc1ccccc12 | inactive
CS(=O)(=O)c1ccc2nc(NC(=O)CCS(=O)(=O)c3ccccc3)sc2c1 | inactive
O=C(NC(=S)Nc1cc([N+](=O)[O-])ccc1Cl)c1ccccc1 | inactive
c1cncc(-c2noc(-c3cccc4ccccc34)n2)c1 | inactive
c1ccc(-c2cc3c(-n4cccc4)ncnc3o2)cc1 | inactive
CCOc1ccccc1NC(=S)NC(=O)c1ccco1 | inactive
CN1CCCC1CCNc1ccc2c(=O)c3ccccc3oc2c1 (stereo not given) | inactive
COc1ccc(C=O)cc1OS(=O)(=O)c1ccccc1[N+](=O)[O-] | inactive

Compound | Potency
CC(=O)Nc1cc(-c2ccsc2)cn2c(-c3ccc(F)cc3)cnc12 | inactive
O=C(Cn1ncc(Cl)c(Cl)c1=O)NC1CCS(=O)(=O)C1 (stereo not given) | inactive
O=Cc1c(NCc2ccco2)nc2ccccn2c1=O | inactive
COC(=O)c1c(NC(=O)c2ccco2)sc(C)c1C | inactive
Nc1c(Cl)cc(N=Nc2ccccc2)cc1Cl | inactive
O=[N+]([O-])c1ccc(/C=[N+](\[O-])[C@@H]2CCCC[C@@H]2/[N+]([O-])=C/c2ccc([N+](=O)[O-])o2)o1 | 18.4 µM (active)
CCCn1c(-c2cccs2)nc2nc3ccccc3nc21 | inactive
CC(C)Nc1ccc(-c2nc(-c3ccco3)no2)cc1[N+](=O)[O-] | inactive
O=C(CSc1ccccn1)N/N=C/c1ccccc1[N+](=O)[O-] | inactive
Clc1cccc(Cc2c(-c3ccco3)nc3c4ccccc4ccn23)c1 | inactive
O=c1[nH]ncc(N/N=C\c2cccs2)c1Cl | inactive
Cc1ccc([N+](=O)[O-])cc1NC(=O)c1ccc(C(C)(C)C)cc1 | inactive
N#CC1CC(c2ccccc2)=NN1c1ccccc1[N+](=O)[O-] (stereo not given) | inactive
Cc1ccc(NC(=O)COCc2cc(-c3cccs3)on2)cc1Cl | inactive
COC(=O)C1=C(C)NC(=O)/C1=C\c1ccco1 | inactive
O=C(/C=C/c1ccco1)Nc1cccnc1Cl | inactive
Cc1c(Cl)cccc1NC(=S)NC(=O)c1ccccc1 | inactive
COc1c(C(=O)Nc2nnc(C3CC3)s2)csc1Cl | inactive
O=C1C(=Cc2ccccc2[N+](=O)[O-])Cc2ccccc21 | inactive
Cc1csc(NC(=O)/C=C/c2ccco2)n1 | inactive
Cc1cc(=O)oc2c(C(=O)/C=C\c3cccs3)c(O)ccc12 | inactive
c1ccc(N2CC3COc4ccccc4C3=N2)cc1 (stereo not given) | inactive
CCCCn1c(O)c(N=Nc2ccccn2)c2ccccc21 | inactive
NC(=O)c1c(NC(=O)c2ccco2)sc2c1CCC2 | inactive
Nc1ccc2c(c1)Cc1c(F)cccc1-2 | inactive
c1ccc2c(-c3nc4ncccc4o3)cccc2c1 | inactive

Compound | Potency
Clc1ccc(Br)cc1-c1nc(-c2ccncc2)no1 | inactive
C/C(=N\NC(=O)COc1ccccc1[N+](=O)[O-])c1cccs1 | inactive
O=C1/C(=C/c2ccccc2O)SC(=S)N1Cc1cccnc1 | inactive
CN1c2ccsc2/C(=N/Nc2ccccc2)CS1(=O)=O | inactive
Cc1ccc(N=C2NC(=O)S/C2=C\c2ccco2)cc1 | inactive
CC(C)CCn1c(O)c(N=Nc2ccccn2)c2ccccc21 | inactive
S=c1[nH]nc(-c2ccco2)n1/N=C/c1cccc(Cl)c1Cl | inactive
S=C(NNc1ccc2ccccc2c1)NC1CCCCC1 | inactive
O=C(Cn1cnc2scc(-c3cccc([N+](=O)[O-])c3)c2c1=O)NCc1ccco1 | inactive
COC(=O)c1sccc1NC(=O)c1cccc(OC)c1 | inactive
CCOC(=O)c1ccccc1N/C=C/C(=O)c1cccs1 | inactive
CCOC(=O)N/N=C\C=C\c1ccco1 | inactive
O=C(Nc1ccccc1F)c1cc(-c2ccco2)nc2ccccc12 | inactive
COc1ccc(Cl)cc1-c1nc(-c2ccncc2)no1 | inactive
CNc1ccccc(C(=O)/C=C/c2ccccc2OC)c1=O | inactive
O=C(/C=C/c1ccco1)Nc1cccc(S(=O)(=O)N2CCOCC2)c1 | inactive
Cc1cc(SCC(=O)c2cccs2)nc2ccccc12 | inactive
Fc1ccccc1-c1nc(-c2ccc(Cl)cc2)no1 | inactive
Clc1ccccc1NN=Cc1ccccn1 | inactive
Cc1[nH]c2ccccc2c1N=Nc1ccccc1F | inactive
O=C(/C=C/c1ccc2c(c1)OCO2)c1ccc(O)cc1O | inactive
N#Cc1cnc2cc(-c3ccccc3)nn2c1N | inactive
c1ccc(-c2nc3c4ccccc4ccn3c2Cc2ccsc2)cc1 | inactive
O=c1[nH]c(/C(Cl)=C/c2cc(Cl)ccc2O)nc2cc(Cl)ccc12 | inactive
Cc1sc2c(c1C)C(=O)NC(c1ccccc1F)N2 (stereo not given) | inactive
O=C(c1nn2c(C(F)(F)F)cc(-c3ccco3)nc2c1Br)N1CCCc2ccccc21 | inactive
